activity, negative = cell killing and Potency data for 20 compounds are collected here from PubChem BioAssay (NCATS).

The nature of test [1]: Drug repurposing screens with cells derived from glioblastoma tumor samples (AID 1345199). Also: nearly all actives have a fitted effect of over 40% in size. To be noted: GBM patient neurospheres viability, ATP luminescence, 48 h. The procedure, abridged:
(§1)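 Four patient lines of CD133+ GBM neurospheres were screened at several concentrations; hits were retested in those lines plus three slower-growing GBM lines, using 48-hour treatment and ATP-based viability.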

In the next test the test system is astro (control astrocytes). The test is described as above. To be noted: viability, ATP luminescence, 48 h; series mostly up to 45.9 µM. A digest of the protocol: as §1
Setting [2] is: at 45.9 µM (top of the series), tumour line B.
[3] abbreviates: at 45.9 µM (top of the series), tumour line D.
Setting [4] is: at 46 µM (top of the series), tumour line A.
Setting [5] is: at 46.1 µM (top of the series), tumour line C.
The mark [6] stands for this setting: at 20 µM (top of the series), tumour line C.
[7] abbreviates: at 21.2 µM (top of the series), tumour line B.
Setting [8] is: at 21.2 µM (top of the series), tumour line D.
The mark [9] stands for this setting: at 21.3 µM (top of the series), tumour line A.

“And” between values parts separate entries of the source, which are not always exact repeats. Identical values can stand only once. Records with an inconclusive call do not appear. Unmarked numbers belong to inactive results. The source made the active and inactive calls. Calls follow the shape of the dose curve; as a rule, active = well fitted inhibition curve with a large enough effect; inconclusive = small, poorly fitted or top-dose-only effect; inactive = flat fitted curve, though single readings scatter.
% is scaled to controls: 0 for no effect and ±100 for the full control effect; potency is read from the fitted curve at half-maximal effect.

Take `Cc1cn([C@H]2C[C@H](O)[C@@H](CO)O2)c(=O)[nH]c1=O`: the activity, negative = cell killing was -14.8% in test [1] (setting [2]), 6.82% in test [1] (setting [3]), -23.5% in test [1] (setting [4]) and -19.1% in test [1] (setting [5]). Besides, in the test on astro, the Potency entry is “inactive”.
Turning to `COc1ccc(C[C@@H](C)NC[C@H](O)c2ccc(O)c(NC=O)c2)cc1`, the results for the activity, negative = cell killing in test [1] (setting [2]), in test [1] (setting [3]) and in test [1] (setting [5]) were -17.2%, 5.61% and -20.1%, respectively. Moreover, in test [1] (tumour line A), the Potency is 12.6 µM (active). In the test on astro, the Potency result was “inactive”.
Regarding `CC(=O)N[C@@H](CC(=O)N[C@@H](CCC(=O)O)C(=O)O)C(=O)O`, the activity, negative = cell killing was -3.93% in test [1] (setting [2]), 0.816% in test [1] (setting [3]) and 6.84% in test [1] (setting [5]). Further, the Potency in test [1] (tumour line A) was 22.4 µM (active). In addition, in the test on astro, the Potency result was “inactive”.
In the case of `CC1(C)S[C@@H]2[C@H](NC(=O)Cc3ccccc3)C(=O)N2[C@H]1C(=O)O`, the activity, negative = cell killing in test [1] (setting [2]) is -9.27%; in test [1] (setting [3]), -18.5%; in test [1] (setting [4]), -18.5%; in test [1] (setting [5]) it was -5.88%. Further, the Potency entry with astro was “inactive”.
On to `O=C(O)c1cc(=O)c2c3nc4ccccc4oc-3cc(=O)c2[nH]1`, for which the activity, negative = cell killing was -7.08% in test [1] (setting [2]), -5.52% in test [1] (setting [3]), -20.9% in test [1] (setting [4]) and -22.4% in test [1] (setting [5]). Further, the Potency entry with astro is “inactive”.
For the compound `C[C@]12CCC(=O)C=C1CC[C@@H]1[C@@H]2[C@@H](O)C[C@@]2(C)[C@H]1CC[C@]2(O)C(=O)COP(=O)(O)O`, the activity, negative = cell killing in test [1] (setting [2]) is -5.72%; in test [1] (setting [3]) it was -20.1%; in test [1] (setting [4]) it was -14%; in test [1] (setting [5]), -20.1%. In addition, in the test on astro, the Potency result was “inactive”.
With `CCOC(=O)O[C@]1(C(=O)COC(=O)CC)CC[C@H]2[C@@H]3CCC4=CC(=O)C=C[C@]4(C)[C@H]3[C@@H](O)C[C@@]21C`, the activity, negative = cell killing was 2.55% in test [1] (setting [6]), -5.02% in test [1] (setting [7]), -9.53% in test [1] (setting [8]) and -19.6% in test [1] (setting [9]). In the test on astro, the Potency entry was “inactive”.
The matching figures for `CO[C@H]1C[C@H](O[C@H]2[C@H](C)[C@@H](O[C@@H]3O[C@H](C)C[C@H](N(C)C)[C@H]3OC(C)=O)[C@@H](C)C[C@]3(CO3)C(=O)[C@H](C)[C@@H](OC(C)=O)[C@@H](C)[C@@H](C)OC(=O)[C@@H]2C)O[C@@H](C)[C@@H]1OC(C)=O`: -16.4%, -6.68%, -16.6%, -20.4% and “inactive”.
Take `COC(=O)CCC(=O)CN`: the activity, negative = cell killing was -21.7% in test [1] (setting [2]), -18.7% in test [1] (setting [3]), -28.4% in test [1] (setting [4]) and -13.1% in test [1] (setting [5]). Also, the Potency entry in the test on astro is “inactive”.
Take `C=C(NC(=O)C(=C)NC(=O)c1csc(C2=N[C@@H]3c4csc(n4)[C@H]4NC(=O)c5csc(n5)[C@H]([C@](C)(O)[C@@H](C)O)NC(=O)[C@H]5CSC(=N5)C(=CC)NC(=O)C([C@@H](C)O)NC(=O)c5csc(n5)[C@]3(CC2)NC(=O)[C@H](C)NC(=O)C(=C)NC(=O)[C@H](C)NC(=O)C([C@@H](C)CC)NC2C=Cc3c([C@H](C)O)cc(nc3C2O)C(=O)O[C@@H]4C)n1)C(N)=O` (some centres not stated): in test [1] (setting [6]), the activity, negative = cell killing is -17.2%. Moreover, the Potency was 11.2 µM (active) in test [1] (tumour line A), 14.1 µM (active) in test [1] (tumour line B) and 14.1 µM (active) in test [1] (tumour line D). Besides, the Potency result in the test with astro is “inactive”.
With `Nc1ncnc2c1ncn2[C@@H]1O[C@H](COP(=O)(O)OP(=O)(O)OP(=O)(O)O)[C@@H](O)[C@H]1O`, the activity, negative = cell killing in test [1] (setting [2]) was 15.4%; in test [1] (setting [3]), -9.21%; in test [1] (setting [4]) it was -1.48%; in test [1] (setting [5]) it was 38.9%. Also, the Potency result in the test with astro was “inactive”.
The matching figures for `O=S(=O)(O)O`: 3.03%, -20.1%, -0.209%, -1.26% and “inactive”.
`C[C@]12O[C@H](C[C@]1(O)CO)n1c3ccccc3c3c4c(c5c6ccccc6n2c5c31)CNC4=O`: in test [1] (setting [5]), the activity, negative = cell killing is -97.6%. The Potency in test [1] (tumour line A) was 7.08 µM (active); in test [1] (tumour line B), 4.47 µM (active); in test [1] (tumour line D), 3.16 µM (active); with astro it was 0.447 µM (active).
On to `NCc1ccccc1CC(=O)N[C@@H]1C(=O)N2C(C(=O)O)=C(CSc3nnnn3CC(=O)O)CS[C@H]12`, for which the activity, negative = cell killing in test [1] (setting [6]) is -8.3%; in test [1] (setting [7]) it was -4.52%; in test [1] (setting [8]), -30%; in test [1] (setting [9]) it was -23.4%. The Potency entry in the test on astro is “inactive”.
Take `Cc1c(C)c2c(c(C)c1O)CC[C@@](C)(CCC[C@H](C)CCC[C@H](C)CCCC(C)C)O2`: the activity, negative = cell killing was -3.57% and 0.952% in test [1] (setting [2]); -15.8% and 5.62% in test [1] (setting [3]); -28.9% in test [1] (setting [4]); -17.8% and 12.9% in test [1] (setting [5]). Further, the Potency entry with astro is “inactive”.
As for `CC(=O)N(CC(C)C(=O)O)c1c(I)cc(I)c(N)c1I` (configuration not stated), the activity, negative = cell killing in test [1] (setting [6]) is -1.12%; in test [1] (setting [7]), -5.01%; in test [1] (setting [8]), -13.7%; in test [1] (setting [9]) it was -23.8%. For the same compound, in the test with astro, the Potency result was “inactive”.
Regarding `C[C@@H]1[C@H](O)[C@@H](C)/C=C/C=C\C=C\C=C\C=C\C=C\C=C\[C@H](O[C@@H]2O[C@H](C)[C@@H](O)[C@H](N)[C@@H]2O)C[C@@H]2O[C@](O)(C[C@@H](O)C[C@@H](O)[C@H](O)CC[C@@H](O)C[C@@H](O)CC(=O)O[C@H]1C)C[C@H](O)[C@H]2C(=O)O` (stereo in doubt), the activity, negative = cell killing was -6.2% in test [1] (setting [2]), -9.92% in test [1] (setting [3]), -13.6% in test [1] (setting [4]) and -5.87% in test [1] (setting [5]). For the same compound, the Potency entry with astro is “inactive”.
Consider `CC(=O)Oc1c(C)cc(OCC(O)CNC(C)C)c(C)c1C` (configuration not stated), for which the activity, negative = cell killing was -11.9% in test [1] (setting [2]), 5.15% in test [1] (setting [3]) and 13.3% in test [1] (setting [5]). Moreover, the Potency entry in the test on astro is “inactive”.
For `CC1(C)S[C@@H]2[C@H](NC(=O)C(N)c3ccccc3)C(=O)N2[C@H]1C(=O)OC1OC(=O)c2ccccc21` (some centres not stated), the values for the activity, negative = cell killing in test [1] (setting [6]), in test [1] (setting [7]) and in test [1] (setting [8]) were -5.29%, -22.1% and -10.3%, respectively. Besides, in the test on astro, the Potency result was “inactive”.
Turning to `CCCCCCCCCCCCCCCCCCOP(=O)([O-])OC1CC[N+](C)(C)CC1`, the activity, negative = cell killing in test [1] (setting [6]) was -12.3%; in test [1] (setting [7]) it was -9.9%; in test [1] (setting [8]), -6.99%. Also, the Potency result with astro is “inactive”.
